# The supplement of paper PMC6555819
# Tests used:
# Experiment in all cases: PBM binding z-score (relative to random genomic background probes); higher = stronger binding; sequences stand for … in GC…GCGATTGACAGCGTAGAATGAAGG
# [1] = system: PPARg:RXRa DBDmut IVT, anti-RXR (DBD mutation: RXRa K156A/R161A, NR concentration 270 nM, RXRa partner concentration 90 nM)
# Method in brief: (§1)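 Binding z-scores were set against random background probes. The data came from custom Agilent 4×180K protein-binding microarrays carrying double-stranded probes with 34-nt variable regions, incubated 1 h with ligand-free nuclear receptor dimers. Partner-specific antibodies detected binding, and scanned fluorescence was regression-normalized.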
# [2] = system: PPARg:RXRa IVT, anti-PPARg (NR concentration 270 nM, RXRa partner concentration 90 nM)
# Method in brief: as §1
# [3] = system: PPARg DBDmut:RXRa IVT, anti-PPARg (DBD mutation: PPARg1 K132A/R137A, NR concentration 270 nM, RXRa partner concentration 90 nM)
# Method in brief: as §1
# [4] = system: PPARg DBDmut IVT, anti-PPARg (DBD mutation: PPARg1 K132A/R137A, NR concentration 270 nM)
# Method in brief: as §1
# [5] = system: PPARg homodimer (NR concentration 180 nM)
# Method in brief: as §1
# [6] = system: PXR:RXRa (NR concentration 270 nM, RXRa partner concentration 90 nM)
# Method in brief: as §1
# [7] = system: PXR homodimer (NR concentration 270 nM)
# Method in brief: as §1
# [8] = system: RARa:RXR (NR concentration 270 nM, RXRa partner concentration 90 nM)
# Method in brief: as §1
# [9] = system: RARa homodimer (NR concentration 270 nM)
# Method in brief: as §1
# [10] = system: RARb:RXRa (NR concentration 270 nM, RXRa partner concentration 90 nM)
# Method in brief: as §1
# [11] = system: RARb homodimer (NR concentration 270 nM)
# Method in brief: as §1
# [12] = system: RARg:RXRa (NR concentration 270 nM, RXRa partner concentration 90 nM)
# Method in brief: as §1
# [13] = system: RARg homodimer (NR concentration 270 nM)
# Method in brief: as §1
# [14] = system: RXRa DBDmut IVT, anti-RXR (DBD mutation: RXRa K156A/R161A, NR concentration 90 nM)
# Method in brief: as §1
# [15] = system: RXRa homodimer (NR concentration 180 nM)
# Method in brief: as §1
# [16] = system: THRa:RXRa (NR concentration 90 nM, RXRa partner concentration 90 nM)
# Method in brief: as §1
# [17] = system: THRa homodimer (NR concentration 90 nM)
# Method in brief: as §1
# [18] = system: VDR homodimer (NR concentration 270 nM)
# Method in brief: as §1
Sequence,PBM binding z-score [1],PBM binding z-score [2],PBM binding z-score [3],PBM binding z-score [4],PBM binding z-score [5],PBM binding z-score [6],PBM binding z-score [7],PBM binding z-score [8],PBM binding z-score [9],PBM binding z-score [10],PBM binding z-score [11],PBM binding z-score [12],PBM binding z-score [13],PBM binding z-score [14],PBM binding z-score [15],PBM binding z-score [16],PBM binding z-score [17],PBM binding z-score [18]
AGAATGAGGTTATTAAGCTCAGGGAATTGCGGTC,2.58,1.95,0.589,0.126,-0.0657,0.757,-0.286,0.948,-0.655,1.09,0.163,0.737,0.334,2,1.6,1.99,0.104,0.783
GACACAGGGTCAAGGCCAGAGTACGCGTATTGAT,2.25,3.61,0.42,-0.363,1.5,3.91,0.315,4.77,0.257,4.41,3.64,5.52,5.02,2.59,6.19,3.64,0.875,2.13
GCTATTACTTGAAAGGGCAACCGAATGATTCTCG,0.661,0.239,-0.509,0.326,0.811,0.499,-0.0796,0.627,0.826,2.17,2.01,1.27,1.27,0.581,0.965,0.521,-0.383,-0.15
GCTTGTAGATCAAGGTGAAGAAAGACTAAGCTAA,1.63,1.6,-0.514,-0.503,-0.575,-0.352,-0.243,-0.339,-0.424,0.0933,-0.485,-0.139,-0.0485,-0.298,-0.15,1.04,0.0567,-0.307
TCAGACAGGTGAAGGTAACTCATGTACGCAGTCG,2.93,1.04,0.0578,0.317,0.397,0.672,0.214,0.117,0.348,1.04,0.741,0.76,0.656,1.32,1.02,0.677,0.193,0.0395
ATCTCTAGGTCACAAGTTCAGTGAAAGAGAGGAC,6.82,6.99,2.94,2.5,2.82,3.7,2.65,3.86,1.69,4.5,4.24,5.58,6.02,2.17,4.04,3.4,2.36,3.53
CAAACTACGTCACCGGAAGGTCAAAGTCCGCATG,0.517,1.61,0.449,1.03,2.68,3.83,1.39,4.14,1.23,3.3,4.23,4.01,2.91,0.765,3.55,2.88,1.47,2.03
CCTGCTAGGTCAATCGTCAGCTAAAGCAGCTCGC,4.52,3.19,-0.719,-1.31,0.995,0.842,-0.551,1.58,-0.666,3.63,2.83,3.59,4.42,1.78,2.15,2.11,0.36,-0.0155
TCGAGTAGGTTACCAATAGGGCATTCAGCTTTCT,3.28,2.9,-0.0313,0.193,-0.151,0.391,-0.656,0.441,-0.367,1.08,0.965,1.78,0.593,0.262,0.749,0.215,-0.961,-0.368
GCGACTGGGGCAAAGCAGATTACCATAAGGTTGG,4.66,3.29,-0.663,-0.34,-0.207,-0.451,-0.273,-0.203,-0.607,0.381,-0.011,0.122,0.273,-0.0663,0.0208,-0.00555,-0.248,-0.153
ATCTCTGGGTAAGACTCAGTTCAGTGAAGAACGC,1.16,1.22,0.795,0.645,0.772,1.16,1.54,0.0495,0.661,0.293,0.372,0.252,0.292,0.0786,-0.0436,0.589,0.517,1.27
CGAACTAGGGCATTGACAGGACAGTGAATAGTAA,6.82,6.53,1.42,0.993,0.464,-0.229,-0.0482,-0.297,0.262,1.14,0.812,1.07,1.13,0.467,0.388,0.559,-0.0936,0.137
GATTCAGGGTCAAGGCCAGAGTACGCGTATTGAT,3.79,4.63,1.51,0.0606,3.59,4.81,0.452,5.58,0.724,4.92,4.04,6.08,5.81,3.03,7.1,3.87,2,3.02
CAAACTAGGTAAAAGGTCAAAGTCGAGCCAACCA,7.05,7.46,2.77,1.52,3.65,5.33,1.53,6.52,2.55,4.87,4.69,6.32,5.16,1.67,7.54,4.01,1.07,2.02
